hcDAF-12 act: activators of H. contortus DAF-12 nuclear receptor. activation, % at 6.8 µM. HEK293 hcDAF-12 lit1-tk-luc reporter, luminescence; 0% DMSO, 100% Δ7-dafachronic acid. AID 652067. hit rate 1.4% among 370,000;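 active means activation above the mean of all tested compounds plus 3 SD, cut at about 5.5% in these data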;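 further: 100% = response to 3 µM Δ7-dafachronic acid high control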
DAX1 inh-1: inhibitors of DAX1 repression of SF-1 activated StAR promoter | HEK293T StAR-luciferase reporter, SF-1/DAX-1 repression relief | inhibition, % at 6.8 µM | hit rate 1.1% among 370,000 | AID 652010;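 active means inhibition above the mean over all tested compounds plus 3 SD, cut at about 3.6% in these data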;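 further: 0% = DAX-1 cells with DMSO and 100% = cells lacking DAX-1 with DMSO; higher inhibition means more luminescence from relief of DAX-1 repression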
ssDAF-12 act: activates DAF-12 receptor from parasite S. stercoralis | HEK293 ssDAF-12/GRIP1 lit1-tk-luc reporter, luminescence; % of 3 µM dafachronic acid response | hit rate 1% among 370,000 | activation, % at 6.8 µM;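 active means activation above the mean over all tested compounds plus 3 SD, cut at about 0.9% in these data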;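 further: 0% = DMSO-only wells and 100% = 3 µM delta7-dafachronic acid wells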
SMARCA2 act: increases SMARCA2 function in MMTV reporter cells. MG213 cells, MMTV-luciferase reporter, dexamethasone, overnight. activation, % at 9.1 µM. AID 652017. hit rate 1% among 370,000; in the data active means activation above about 7.8%;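 further: 0% = vehicle wells and 100% = reference activator wells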
hgDAF12 agonist: hgDAF-12 agonism, primary luciferase screen. activation, % at 6.8 µM. hit rate 1.8% among 370,000. HEK293 GAL4-hgDAF12 UAS-luciferase reporter, agonist luminescence; normalized to butyrate control;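 active means activation above a cutoff set at the mean of all screened compounds plus 3 SD, cut at about 10% in these data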;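 further: 0% = DMSO wells and 100% = sodium butyrate wells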
DAX1 inh-2: inhibits human nuclear receptor DAX1; hit rate 0.99% among 340,000; inhibition, % at 6.75 µM; AID 504766; P51843; HEK293 Gal4-DAX1 luciferase reporter, luminescence;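 active means inhibition above the mean over all tested compounds plus 3 SD, cut at about 4.2% in these data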;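 further: 0% = DAX1-transfected cells with DMSO and 100% = empty-vector control cells with DMSO; inhibition shows as a rise in luminescence from relieved DAX1 repression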
DAX1 conf: NR0B1 (human) inhibition, confirmation. hit rate 87% among 2,400. inhibition, % at 6.8 µM. shares compounds with DAX1 inh-1. HEK293T StAR-promoter luciferase reporter, SF-1/DAX-1 repression;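 active means inhibition above the average of every tested compound plus 3 SD, cut at about 3.8% in these data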;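 further: 0% = DAX-1 cells with DMSO and 100% = no DAX-1 control cells with DMSO; active compounds raise luminescence by relieving repression of the StAR reporter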
SF1 AF2mut Luc: counter-screen for DAX1 inhibitors: nonselective inhibitors with SF-1 AF2 mutant. shares compounds with DAX1 inh-1. HEK293 StAR-luciferase, luminescence. inhibition, % at 6.8 µM. AID 652136. hit rate 78% among 2,400;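 active means inhibition above the mean of all tested compounds plus 3 SD, cut at about 3% in these data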;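 further: 0% = DAX-1 transfected cells with DMSO and 100% = cells without DAX-1 with DMSO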
SMARCA2 conf: confirmation of SMARCA2 (BRM) function activators | shares compounds with SMARCA2 act | MG213 cells, MMTV-luciferase with dexamethasone, luminescence, overnight; MG213 cells expressing E1A, Rb sequestered; DMSO wells 0%, reference activator 100% | AID 652260 | activation, % at 9.1 µM | hit rate 30% among 3,500;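 active means activation above its plate's cutoff, the mean activation of tested wells plus 3 SD, cut at about 7.9% in these data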
GAL4-VP16 Luc: counter-screen for SMARCA2 activators: GAL4-VP16 luciferase reporter activation. shares compounds with SMARCA2 act. HEK293 GAL4-VP16 pG5luc reporter, luciferase luminescence; scaled: DMSO wells 0%, SAHA wells 100%. activation, % at 9.1 µM. hit rate 41% among 3,500;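 active means activation above the solvent-only control well mean plus 3 SD, averaged across control plates, cut at about 5.2% in these data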
LXR ag: LXR-beta agonism as hcDAF-12 counter-screen; shares compounds with hcDAF-12 act; HEK293 Gal4-LXR tk-luc reporter, luminescence, 24 h; normalized: DMSO 0%, positive control 100%; activation, % at 6.8 µM; 3,400 tested, under 10 active;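 active means mean percent activation of the reporter above a cutoff set as the average over tested compounds plus their standard deviation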
Target sequence (P55055 whole entry, looked up, the tested form may be a part): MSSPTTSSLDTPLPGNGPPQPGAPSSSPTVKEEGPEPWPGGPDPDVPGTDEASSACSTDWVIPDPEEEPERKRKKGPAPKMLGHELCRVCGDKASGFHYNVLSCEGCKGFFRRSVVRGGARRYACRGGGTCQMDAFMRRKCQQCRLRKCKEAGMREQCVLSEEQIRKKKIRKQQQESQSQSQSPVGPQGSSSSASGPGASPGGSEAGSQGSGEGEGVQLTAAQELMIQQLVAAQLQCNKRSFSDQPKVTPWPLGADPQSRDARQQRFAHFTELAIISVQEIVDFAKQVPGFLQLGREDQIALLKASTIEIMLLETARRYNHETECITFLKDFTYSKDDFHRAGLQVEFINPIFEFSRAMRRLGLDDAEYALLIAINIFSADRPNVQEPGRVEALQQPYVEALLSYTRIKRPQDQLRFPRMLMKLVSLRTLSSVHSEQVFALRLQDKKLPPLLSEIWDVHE
hcDAF12 ag: hcDAF-12 agonism, confirmation assay. shares compounds with hcDAF-12 act. HEK293 hcDAF-12 lit1-tk-luc reporter, luminescence; % of Δ7-dafachronic acid response. activation, % at 6.8 µM. hit rate 61% among 3,400. AID 743032;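 active means mean activation across triplicate tests above the threshold derived from the earlier primary screen, cut at about 5.5% in these data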;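 further: 0% = DMSO only wells and 100% = 3 µM Δ7-dafachronic acid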
hgDAF12 conf: confirmation of H. glycines DAF-12 agonists | HEK293 GAL4-hgDAF12 luciferase reporter, agonist mode; percent of butyrate response | hit rate 80% among 3,300 | activation, % at 6.8 µM | shares compounds with hgDAF12 agonist | AID 743050;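 active means mean activation over triplicate wells above the hit cutoff derived from the earlier primary screen, cut at about 11% in these data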;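 further: 0% = DMSO low control and 100% = 2 mM sodium butyrate high control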
LXR ag 2: counter-screen for DAF-12 agonists: agonists of human LXR-beta; shares compounds with hgDAF12 agonist; HEK293 Gal4-LXR luciferase reporter, 24 h; activation, % at 6.8 µM; 3,300 tested, under 10 active;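 active means mean activation of the triplicate above a set limit carried over from the primary screen, none filed active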
Numbers without * were called inactive; x = no result given. Compounds with a hit are over-represented: about 4.8% of the library has one in this group of screens.

SMILES	hcDAF-12 act	DAX1 inh-1	ssDAF-12 act	SMARCA2 act	hgDAF12 agonist	DAX1 inh-2	DAX1 conf	SF1 AF2mut Luc	LXR ag	hcDAF12 ag	hgDAF12 conf	LXR ag 2	others
Cc1ccnc(NC(=O)COc2ccc3c(c2)CCC3)c1	5	14*	0	4	14*	-3	12*	4.2*	x	x	12*	1
CN(C)c1ccc(/C=N\NC(=O)c2csnn2)cc1	6.5*	5.0*	1.3*	8.4*	17*	0	12*	6.1*	x	x	19*	1	SMARCA2 conf=15*;GAL4-VP16 Luc=10*
CCc1ccc(-c2ccc(SCC(=O)Nc3nnc(C)s3)nn2)cc1	7.6*	6.0*	0	1	21*	0	10*	7.8*	1	6.0*	16*	1
CCC(C)(C)NC(=S)Nc1ccc(-c2nc3ccc(C)cc3s2)cc1	9.1*	8.4*	0.9*	1	20*	1	16*	7.6*	1	5.7*	19*	1
C=CCN1C(=O)c2ccc(C(=O)N3CCN(S(=O)(=O)c4cccc([N+](=O)[O-])c4)CC3)cc2C1=O	0	0	-1	3	0	0	x	x	x	x	x	x
Cc1ccc2[nH]c(=O)cc(C(=O)OCC(=O)c3ccccc3)c2c1	0	0	0	-2	-2	0	x	x	x	x	x	x
CN1C[C@@H]2[C@@H]3C(=O)N(Cc4ccccc4)C(=O)[C@@H]3[C@](C)(C1=O)N2C(=O)c1ccc(C(C)(C)C)cc1	-1	0	-1	3	-1	1	x	x	x	x	x	x
O=C(Cc1ccc([N+](=O)[O-])cc1)Nc1cccnc1	-1	-1	-2	-3	-1	-1	x	x	x	x	x	x
Cn1cc(S(=O)(=O)Nc2cccc(F)c2)c(=O)n(C)c1=O	0	1	-1	-3	3	2	x	x	x	x	x	x
CN1CCN(Cc2cc(Cl)c3cccnc3c2OC(=O)c2cccs2)CC1	2	0	-1	0	-1	0	x	x	x	x	x	x
Cc1ccc(NC(=O)N2CCCC(c3ccccc3)C2)cc1 (configuration not stated)	-2	0	-1	2	1	0	x	x	x	x	x	x
O=C(Nc1ccc(N2CCCC2)cc1)c1ccc(Br)o1	9.2*	6.0*	1	7	16*	1	12*	6.0*	2	7.9*	17*	1
O=C(CCCc1cccs1)Nc1ccc2c(c1)OCO2	3	5.5*	1	6	22*	6.0*	9.7*	6.7*	x	x	14*	1
CCOc1cc(/C=N/NC(=O)C(=O)N/N=C/c2ccc(O)c(OCC)c2)ccc1O	-2	0	-1	-2	-1	2	x	x	x	x	x	x
O=C(CCCc1ccccc1)Nc1ccc2c(c1)OCCO2	8.2*	6.1*	1	9.3*	22*	1	9.0*	4.9*	1	9.1*	15*	1	SMARCA2 conf=5;GAL4-VP16 Luc=8.8*

Screening results: PubChem BioAssay, The Scripps Research Institute Molecular Screening Center
